Growth data for 8 compounds are collected here from PubChem BioAssay (NCI).

The panel holds about 83,000 compounds, 20% with a hit somewhere; the sample as a whole holds those more often.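 Growth was measured after 48 h exposure to one concentration of compound in 96-well plates. Values under 10 count as active.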 A number with no mark means an inactive call. Calls of active or inactive are those of the source.

Common to all, as to assay: NCI-60 one-dose screen, 48 h (100 = growth as untreated, 0 = no growth, -100 = all killed)
What all share (details): 10 µM unless noted

In assay [1] the test system is SK-MEL-2 melanoma.
Assay [2] deals with EKVX NSCLC.
Assay [3] deals with SN12C renal.
Assay [4] deals with UO-31 renal.
The subject of assay [5] is TK-10 renal.
Assay [6] relates to ACHN renal.
Assay [7] deals with A498 renal.
Assay [8] concerns CCRF-CEM leukemia.
Assay [9] relates to MOLT-4 leukemia.
For assay [10], the system named is SR leukemia.
Assay [11] concerns RPMI-8226 leukemia.
In assay [12] the test system is OVCAR-8 ovarian.
In assay [13] the test system is OVCAR-5 ovarian.
Assay [14] deals with OVCAR-4 ovarian.
The subject of assay [15] is SK-OV-3 ovarian.
Assay [16] deals with IGROV1 ovarian.
For assay [17], the system named is OVCAR-3 ovarian.
The subject of assay [18] is HS 578T breast.
The subject of assay [19] is NCI/ADR-RES ovarian.
Assay [20] concerns CAKI-1 renal.

On to `Clc1ccc2c(NCCNc3nc(N4CCOCC4)nc4ccccc34)ccnc2c1`, for which the growth was -42.9% (active) in assay [1]; 31.1% in assay [2]; 0.0194% (active) in assay [3]; -89% (active) in [4]; -88.6% (active) in assay [5]; -44.2% (active) in assay [6]. The growth was -12.8% (active) in assay [7]; -8.56% (active) in assay [8]; 11.7% in [9]; -23.5% (active) in assay [10]; -37% (active) in assay [11]; -25.8% (active) in assay [12]. Moreover, the growth in assay [13] is 51.8%; in assay [14], 3.78% (active); in [15], -37.8% (active); in [16], 48.8%; in assay [17], -75% (active); in [18] it was -13.9% (active). Besides, the growth in assay [19] was 47.9%.
In the case of `CCCCCCCCCCCCC[N+](C)(C)Cc1ccccc1`, the growth in [1] is -80.2% (active); in assay [2], 3.49% (active); in assay [3], -55.7% (active); in [4], 43.6%; in assay [5], -59.5% (active); in assay [6], 16.8%. Moreover, the growth is 76.5% in assay [20]; -14.8% (active) in assay [8]; -10.1% (active) in assay [9]; -50.9% (active) in assay [11]; -30.5% (active) in assay [12]; 24.9% in assay [13]. The growth in [14] was 8.67% (active); in assay [15], 4.31% (active); in assay [16] it was -49.9% (active); in assay [17] it was -61.1% (active); in [18] it was -31.4% (active).
With `O=C(COc1cccc(/C=C2\CSc3ccccc3C2=O)c1)Nc1nccs1`, the growth in assay [1] was 69.3%; in [2], 25.5%; in [3], 89.4%; in [4], 60.1%; in assay [5], 70%; in assay [6], 69.9%. The growth in assay [20] was 78.1%; in assay [8], 4.26% (active); in [9], -51.1% (active); in assay [10], -47% (active); in assay [11], -31.2% (active); in assay [13], 83.8%. Also, the growth in assay [14] is 78.3%; in assay [15], 116%; in assay [16] it was -52.2% (active); in assay [17], 24.4%; in [18] it was -8.26% (active); in assay [19], 54.8%.
With `O=C(/C=C/C=C/c1ccc2c(c1)OCO2)N/N=C\c1ccc(O)cc1O`, the growth is 52.8% in [1]; 20.2% in assay [2]; 32.8% in assay [3]; 11.4% in [4]; 31% in assay [5]; 14.4% in [6]. The growth is 9.65% (active) in [20]; 18% in assay [8]; 13.3% in assay [9]; 21.3% in [10]; 47.7% in assay [11]; 22.8% in assay [12]. The growth was 9.43% (active) in assay [14]; 27% in [15]; 28.9% in [16]; 9.27% (active) in assay [17]; 70.2% in assay [18]; 5.15% (active) in [19].
Consider `CC(C)c1c(C(=O)c2ccccc2)c(-c2ccccc2)c(-c2ccc(F)cc2)n1CC[C@@H](O)C[C@@H](O)CC(=O)O`, for which the growth in assay [1] was 36.2%; in [2], 68.2%; in assay [3], 31.9%; in assay [4], 72%; in assay [5], 116%; in assay [6], 25.3%. Besides, the growth in [20] was 21.6%; in assay [8], 81.4%; in assay [9] it was 87.6%; in assay [11], 67.1%; in assay [12] it was 49.6%; in assay [13], 88.2%. Further, the growth in assay [14] is 87.5%; in [15], 84.5%; in assay [16] it was 39.5%; in [17] it was 83.9%; in assay [18], 17.1%; in [19], 48.9%.
On to `O=C(Cc1ccc(/C=C/C(=O)c2ncc[nH]2)cc1)Nc1ccccc1`, for which the growth in assay [1] is 82.8%; in assay [2], 64.6%; in assay [3], 21.8%; in assay [4] it was 31.3%; in assay [5] it was 49.1%; in assay [6], 76%. The growth was 83.5% in [7]; 3.9% (active) in assay [8]; 29.1% in assay [9]; 1.14% (active) in assay [10]; -0.0972% (active) in assay [11]; 22.1% in assay [12]. Moreover, the growth in assay [13] is 78.5%; in [14], 68.2%; in [15] it was 75.9%; in assay [16], 63.5%; in [17], 17.7%; in assay [18] it was 80.7%. Further, the growth in [19] was 31.1%.
For the compound `COc1cc(/C=C/C(=O)c2cccnc2Nc2ccc(F)cc2)cc(OC)c1OC`, the growth in assay [1] was 27.5%; in assay [2], 69.5%; in [3], 16.2%; in assay [4], 75.6%; in assay [5] it was 77.8%; in assay [6], 45.7%. Further, the growth in [20] is 51.6%; in [8] it was -10.6% (active); in assay [9] it was 5.4% (active); in assay [10], 2.85% (active); in assay [11] it was 1.24% (active); in assay [13], 35.8%. Besides, the growth in [14] was 61.6%; in assay [15], 42%; in assay [17], 16.1%; in assay [18], 24.9%; in assay [19] it was 8.54% (active).
Take `Nc1nc2ccc3[nH]ncc3c2c2c1CCCC2`: the growth in [1] was -7.53% (active); in assay [2] it was -4.32% (active); in assay [3] it was 11.3%; in assay [4], 5.99% (active); in [5], 4.7% (active); in assay [6], 3.71% (active). Further, the growth in [20] is 6.67% (active); in [8] it was 0.983% (active); in [9], -2.01% (active); in [10] it was -16.6% (active); in assay [11], 6.83% (active); in [12], 7.6% (active). For the same compound, the growth is 8.24% (active) in assay [13]; 16.2% in assay [14]; 16.6% in assay [15]; 8.21% (active) in assay [16]; 5.2% (active) in [17]; -9.88% (active) in assay [18]. Besides, the growth in [19] was 2.46% (active).
